# Hits are enriched below; roughly 13% of the tested compounds scored in any of these assays.
# USP28 block: inhibitors of human USP28 deubiquitinase; Ubiquitin carboxyl-terminal hydrolase 28 (Homo sapiens), Q96RU2; purified USP28, Ub-rhodamine cleavage fluorescence, 30 min; inhibition, % at 25 µM; hit rate 3% among 47,000; AID 1645857, 2021
# USP17 block: inhibitors of human USP17 deubiquitinase | inhibition, % at 50 µM | hit rate 6.5% among 47,000 | Ubiquitin carboxyl-terminal hydrolase 17-like protein 5 (Homo sapiens), A8MUK1 | purified USP17, Ub-rhodamine cleavage fluorescence, 3 h
# USP30 block: inhibitors of human USP30 deubiquitinase; purified USP30, Ub-rhodamine cleavage fluorescence; inhibition, % at 25 µM; hit rate 5.3% among 47,000; AID 1645860, 2021
# Target sequence (Q70CQ3 whole entry, looked up): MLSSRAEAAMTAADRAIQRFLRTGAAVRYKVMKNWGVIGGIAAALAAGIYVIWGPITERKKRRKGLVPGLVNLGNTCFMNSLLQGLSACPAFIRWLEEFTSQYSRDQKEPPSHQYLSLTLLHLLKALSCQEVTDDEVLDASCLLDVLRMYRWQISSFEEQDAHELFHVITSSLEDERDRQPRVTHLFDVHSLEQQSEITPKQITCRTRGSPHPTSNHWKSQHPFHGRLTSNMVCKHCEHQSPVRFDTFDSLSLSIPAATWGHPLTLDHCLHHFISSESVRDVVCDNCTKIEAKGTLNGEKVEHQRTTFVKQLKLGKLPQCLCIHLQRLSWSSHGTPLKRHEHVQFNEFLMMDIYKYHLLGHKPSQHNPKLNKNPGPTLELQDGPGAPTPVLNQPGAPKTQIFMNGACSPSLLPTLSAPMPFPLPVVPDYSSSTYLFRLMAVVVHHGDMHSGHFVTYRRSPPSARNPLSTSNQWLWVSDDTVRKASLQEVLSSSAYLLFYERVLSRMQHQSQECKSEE
# USP10 inh: inhibitors of human USP10 deubiquitinase; Ubiquitin carboxyl-terminal hydrolase 10 (Homo sapiens), Q14694; purified USP10, Ub-rhodamine fluorescence, 60 min; inhibition, % at 20 µM; hit rate 1.1% among 47,000; AID 1645856, 2021
# USP8 inh: inhibitors of human USP8 deubiquitinase; hit rate 4.2% among 47,000; inhibition, % at 20 µM; purified USP8, Ub-rhodamine cleavage fluorescence, 30 min; AID 1645853, 2021; Ubiquitin carboxyl-terminal hydrolase 8 (Homo sapiens), P40818
# Numbers without * were called inactive; i = inactive; . = no result shown. No stated cut-off is given here; in the data, active means inhibition above about 30%; inactive means the rest.
SMILES,USP28 block,USP17 block,USP30 block,USP10 inh,USP8 inh
Cc1ccc2c(c1)[C@]1(C(=O)N2)[C@@H](C(=O)c2ccccc2)[C@]2(C(=O)Nc3ccccc32)[C@@H]2CCCN21,0.2,51.7*,-3.0,2.4,-0.5
CN1CCN(C(=O)c2oc3ccccc3c2NC(=O)c2ccc(F)cc2)CC1,10.8,7.4,15.5,-1.2,41.0*
Cc1[nH]c2ccc(F)cc2c1CCNC(=O)c1cc2ccccc2oc1=O,-2.7,-0.1,-8.8,1.6,1.7
O=C(NCc1noc(-c2ccccc2)n1)c1ccc(-c2noc(C3CC3)n2)cc1,27.7,32.4*,13.1,3.2,8.2
O=C(NCc1ccccn1)c1nc(-c2cn(-c3ccc(Cl)cc3)nn2)no1,12.1,11.3,19.9,6.1,49.7*
Cc1nn(-c2ccccc2)c(C)c1S(=O)(=O)Nc1cccc(C#N)c1,2.8,-13.1,-24.0,1.7,-48.5
O=C(c1cc2c(s1)-c1ccccc1S(=O)(=O)C2)N1CCN(c2ccccc2F)CC1,25.2,11.0,26.1,9.3,14.3
CCN1CCN(c2ccc(NC(=O)COc3ccccc3C)cc2)CC1,-15.9,-11.7,-60.1,-10.0,-10.8
O=C(c1cc(Br)ccc1F)N1CCN(Cc2cc(=O)n3ccsc3n2)CC1,-24.9,.,-28.7,-4.7,-5.5
Cc1ccccc1CN1C[C@@H]2c3nc(NCC4CC4)ncc3CS(=O)(=O)[C@@H]2C1,-37.9,-22.0,-67.7,-8.0,34.8*
CC(=O)CN1CC2(CCN(C(=O)c3cccn3C)CC2)COc2ccccc2S1(=O)=O,-42.5,-36.5,-138.3,-7.3,-35.7
Cn1c(=O)n(CCCc2ccccc2)c(=O)c2c1nc1oc(C(C)(C)C)cn12,5.3,16.3,9.5,3.0,8.2
CC(NS(=O)(=O)c1cccc(Cl)c1)C(=O)O (stereo not drawn),1.0,-0.4,30.3*,2.2,-0.1
CCOC(=O)c1cnc(Nc2ccc(F)c(Cl)c2)c2ccccc12,7.5,44.2*,17.9,-0.3,20.7
CCc1cccc(NC(=O)c2nc3ccccc3n(C)c2=O)c1,47.7*,57.6*,85.7*,-1.7,4.2
Cc1ccccc1CN1CCC(C2CCCCCN2C(N)=O)CC1 (stereo not drawn),6.0,0.1,6.7,-4.3,-10.2
O=C(NCc1cccc(Cl)c1)c1ccc2c(c1)SC1=NS(=O)(=O)CCN12,5.1,3.8,-7.8,-4.2,-8.7
CC(C)C(NC(=O)c1ccccc1Cl)C(=O)OCC(=O)NCc1ccc2c(c1)OCO2 (stereo not drawn),-2.6,-5.4,-0.4,0.3,1.5
COc1cc(O)cc2c1C(=O)OC(C)CCCC(O)CCC2 (stereo not drawn),-12.9,-10.0,-17.6,-5.7,-7.3
Cc1nn(-c2ccccc2)c(C)c1C(=O)OCC(=O)Nc1cccc2ccccc12,-0.8,-3.1,10.8,2.1,7.2
CS(=O)(=O)N(CC1CC1)C1CCN(CCc2cccs2)CC1,-17.6,-9.7,-71.6,-7.5,6.9
COc1ccc(C(=O)NC2CCN(Cc3c(C)noc3C)C2)cc1F (stereo not drawn),-6.3,-15.1,-29.5,-5.6,-7.9
COc1ccc(C2C3=C(CC(c4ccco4)CC3=O)Nc3ccccc3N2C(C)=O)cc1 (stereo not drawn),-1.0,37.8*,-53.0,-3.6,55.7*
COc1ccc(OCc2nn3c(-c4ccccc4Cl)nnc3s2)cc1,19.0,21.8,32.0*,14.5,-28.2
Cc1ccc(S(=O)(=O)N(CC(=O)NCc2ccco2)c2ccc(Cl)cc2C)cc1,1.5,6.8,17.9,9.1,-14.7
SMILES,USP28 block,USP17 block,USP30 block,USP10 inh,USP8 inh
O=C(NC1CCN(Cc2ccccc2)CC1)c1[nH]nc2c1COc1ccccc1-2,66.6*,19.0,7.8,-5.3,6.1
CCC(=O)Oc1cn(-c2ccc(C(C)C)cc2)c2nc(CC)n3c4ccccc4nc3c12,-6.7,4.0,-23.9,-3.0,46.7*
CCOC(=O)N1CCN(S(=O)(=O)c2ccc(C(=O)Nc3ccc(S(N)(=O)=O)cc3)cc2)CC1,0.7,25.3,17.6,4.0,9.1
O=C(CC1CCN(S(=O)(=O)c2ccccc2)CC1)NCc1ccc2c(c1)OCO2,9.7,-18.4,-9.6,-0.6,-5.7
O=C(NC1CC1)c1cn(-c2ccc(Cl)cc2)nn1,-15.5,.,-14.5,5.8,6.6
COc1cc(OC)c(NC(=O)c2ncoc2-c2cccs2)cc1Cl,-3.3,4.8,6.0,26.6,19.7
O=C(NCCc1ccc(F)cc1)c1cc2c([nH]c1=O)CCCC2,-12.0,41.8*,-0.8,1.3,1.8
O=C(C1CCC1)N1CCCC1c1ccnc(Nc2cnccn2)n1 (stereo not drawn),1.2,13.9,1.2,-7.1,44.5*
Cc1c(-c2nnc(-c3ccccn3)o2)nnn1-c1cccc(Cl)c1,94.2*,11.4,69.5*,-0.2,0.8
O=C(CCc1ccccc1)N1CCN(c2nc3c(Cl)cccc3s2)CC1,20.8,26.4,38.4*,12.2,16.1
O=C(Cn1cc(-c2ccccc2)c2ncn(C3CC3)c(=O)c21)NCc1ccc2c(c1)OCO2,-10.3,-8.4,-76.3,-3.8,41.0*
COc1ccc(CC(=O)NCc2cc3ccccc3s2)cc1OC,8.7,-5.7,-23.2,-3.5,-19.6
CC1(C)CS(=O)(=O)N(c2ccc(C(=O)NCCc3ccc(F)cc3)cc2)C1=O,-19.3,-19.6,-19.7,-2.2,-9.3
O=C(NCc1cccc(Cl)c1)c1cc(CN2CCOCC2)on1,0.5,-0.7,16.2,2.4,0.5
CC(C)(C)c1ccc(Nc2nc(-c3cccnc3)nc3ccccc23)cc1,-18.9,-13.0,-68.3,-9.1,18.9
C[C@@H]1C(=O)N2CCN(S(=O)(=O)c3ccc(Cl)cc3)C[C@H]2C(=O)N1C,.,10.9,.,2.1,1.8
COc1ccc2cc(C(C)C(=O)NCc3ccccc3)ccc2c1 (stereo not drawn),28.3,12.4,41.7*,8.5,-12.0
COc1ccc(-c2nnc3ccc(SCC(=O)N4CCCc5ccccc54)nn23)cc1,1.5,-6.2,-6.0,0.1,-7.4
CCN1C(=O)c2ccccc2Sc2ccc(C(=O)NCc3ccc(C)cc3)cc21,38.4*,-0.6,25.8,9.2,-0.1
O=C(Nc1nc(-c2ccccc2)c2ccccc2n1)c1ccc(Cl)cc1,33.5*,-0.1,28.6,11.0,0.4
COC(=O)c1cccc(NC(=O)c2ccc(OC)c(S(=O)(=O)N3CCCc4ccccc43)c2)c1,-3.2,-14.3,-71.8,-1.0,-18.8
Cc1nc(Nc2ccc(NC(=O)c3ccccc3F)cc2)cc(N2CCOCC2)n1,-12.2,-11.8,-14.8,1.6,-37.9
CCOC(=O)c1noc2ncnc(NCc3cccc(OC)c3)c12,0.6,.,-1.9,2.6,69.7*
Cn1cccc1C(=O)Nc1cnn(-c2ncc(N3CCCCC3)cn2)c1,-34.1,-32.2,-80.4,-0.6,-33.4
